A short description of test [1]: TOX21_p53_BLA_p2_viability: Viability Assessment in the Tox21 HCT-116 p53 Agonism Beta-lactamase Assay, Phase 2 (AID 2283591).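 Further: compound exposure lasted 16 h at 37 °C; actives lower the ATP signal meaning cytotoxicity.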 In short, it runs like this: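 Cytotoxicity readout: CellTiter-Glo ATP luminescence, 30 min at room temperature, after the beta-lactamase read. Cells were HCT116 exposed 16 h at 37C to compounds pin-transferred at 217-fold dilution from DMSO stocks.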

Test [2] deals with Cellular tumor antigen p53 (Homo sapiens) (UniProt P04637). Nature of the test: TOX21_p53_BLA_p2_ratio: Tox21 HCT-116 p53 Agonism Beta-lactamase Assay, Ratio, Phase 2 (AID 2283592). In short, it runs like this: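 Cleaved-to-uncleaved substrate ratio (460 vs 530 nm) measured in HCT116 cells with an inducible beta-lactamase reporter linked to p53 activity. Compounds incubated 16 h at 37C before 2 h room-temperature CCF4-AM loading.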

A short description of test [3]: TOX21_p53_BLA_p4_viability: Viability Assessment in the Tox21 HCT-116 p53 Agonism Beta-lactamase Assay, Phase 4 (AID 2283597).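 Further: hits lower the luminescence signal meaning cytotoxicity.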 In short, it runs like this:
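Viability is taken as cellular ATP: after 16 h compound exposure of HCT116 cells and a 2 h room-temperature CCF4-AM substrate step, CellTiter-Glo reagent is added and luminescence is measured 30 min later.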

In test [4] the target is Cellular tumor antigen p53 (Homo sapiens) (UniProt P04637). Nature of the test: TOX21_p53_BLA_p5_ratio: Tox21 HCT-116 p53 Agonism Beta-lactamase Assay, Ratio, Phase 5 (AID 2283599). In short, it runs like this: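 Beta-lactamase reporter ratio (blue 460 nm over green 530 nm, 405 nm excitation) after 2 h CCF4-AM loading, in HCT-116 cells exposed 16 h at 37 C to compounds pinned at 217-fold dilution. Increases relative to DMSO baseline scored.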

Test [5] can be described thus: TOX21_p53_BLA_p5_viability: Viability Assessment in the Tox21 HCT-116 p53 Agonism Beta-lactamase Assay, Phase 5 (AID 2283600). In short, it runs like this:
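Viability is taken from cellular ATP content, measured by luciferase luminescence in the same wells after the beta-lactamase ratio read. Cells are seeded at 4000 per well and exposed to DMSO-dissolved compounds, diluted 217-fold, for 16 h.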

Test [6] addresses Cellular tumor antigen p53 (Homo sapiens) (UniProt P04637). The experiment in a line: TOX21_p53_BLA_p3_ratio: Tox21 HCT-116 p53 Agonism Beta-lactamase Assay, Ratio, Phase 3 (AID 2283596). In short, it runs like this:
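Cells were seeded at 4000/well, rested 5 h at 37C, then dosed with DMSO compound solutions (217-fold dilution) for 16 h. CCF4-AM substrate was loaded for 2 h at room temperature, and the 460/530 nm emission ratio was fitted for gain of signal versus DMSO.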

Test [7] has the same target. Nature of the test: TOX21_p53_BLA_p4_ratio: Tox21 HCT-116 p53 Agonism Beta-lactamase Assay, Ratio, Phase 4 (AID 2283601). In short, it runs like this:
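Signal is the blue/green (460nm/530nm) ratio of cleaved versus uncleaved CCF4-AM substrate, read after 2 h substrate loading. Cells were HCT116 carrying the p53-responsive beta-lactamase reporter, dosed 16 h at 37C, 5% CO2; CellTiter-Glo measured in parallel.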

For another test, the target named is THRA (gene 7067) (UniProt P10827). Nature of the test: TOX21_TRA_COA_Antagonist_Followup_ratio: Tox21 Thyroid Hormone Receptor alpha Antagonism through Coactivator Recruitment Follow-Up Assay, Ratio (AID 2283953). In short, it runs like this:
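GST-TRα LBD 2.5 nM, BSA 0.10%, + cpd; then FITC-SRC-2 peptide 200 nM + Tb-anti-GST Ab 2 nM. TR-FRET ratio 520/495 nm. Norm: DMSO = 0%, T3 = 100%.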

Test [8] can be described thus: TOX21_TRB_BLA_Antagonist_Followup_viability: Viability Assessment in the Tox21 Thyroid Hormone Receptor beta Antagonism Beta-lactamase (BLA) Follow-Up Assay (AID 2283961). In short, it runs like this:
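Cytotoxicity is measured in parallel with the antagonist-mode TRβ beta-lactamase screen, using ATP-coupled luciferase luminescence. Engineered HEK293T cells are treated for 18 h with 11-point compound series in triplicate.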

For a further test, the target named is THRB (gene 7068) (UniProt P10828). The experiment in a line: TOX21_TRB_COA_Antagonist_Followup_ratio: Tox21 Thyroid Hormone Receptor beta Antagonism through Coactivator Recruitment Follow-Up Assay, Ratio (AID 2283967). In short, it runs like this: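 Coactivator recruitment to the GST-tagged TRb ligand-binding domain (5.0 nM) was read as the 520/495 nm TR-FRET ratio, using 200 nM fluorescein SRC-2 peptide and 2 nM terbium anti-GST. Scaled between DMSO and T3 wells; loss of signal fitted.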

Test [9] is described as follows: CCTE_Harrill_HTTr_Viability_MCF7: CCTE's 6-hour Cell Viability Assessment for the High-Throughput Transcriptomics (HTTr) Platform, in MCF-7 cells cultured in DMEM + 10% fetal bovine serum, Harrill Lab (AID 2284010; active means hit-call score of the fitted dose curve at least 0.9, where 1 is the maximum; inactive means score below 0.9). In short, it runs like this: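 Read-out is propidium iodide gain of signal by high-content imaging, reflecting membrane integrity loss. Measurements are taken 6 h after dosing, eight concentrations per chemical, with DMSO serving as baseline for bidirectional curve fitting.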

A short description of test [10]: CCTE_Harrill_HTTr_Apoptosis_MCF7: CCTE's 6-hour Apoptosis Assessment for the High-Throughput Transcriptomics (HTTr) Platform, in MCF-7 cells cultured in DMEM + 10% fetal bovine serum, Harrill Lab (AID 2284011; active means hit-call score of the fitted dose curve at least 0.9, where 1 is the maximum; inactive means score below 0.9). In short, it runs like this: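 Cells are dosed with test chemicals at eight concentrations and imaged 6 hours later for caspase-3/7 activity using a green fluorogenic detection reagent. Activity is fitted in both directions against DMSO controls.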

Test [11] concerns Brachyury (BRA) Protein Expression, Deisenroth Lab, TBXT (gene 6862). The experiment in a line: CCTE_Deisenroth_DEVTOX-GLR_legacy_Bra: (Legacy) CCTE's DevTox GLR-Endo Assay Evaluation of Brachyury (BRA) Protein Expression, Deisenroth Lab (AID 2284329; active means hit-call score of the fitted dose curve at least 0.9, where 1 is the maximum; inactive means score below 0.9). In short, it runs like this:
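Percent Bra-positive cells, scored by high-content imaging against a threshold of 5x BMAD over the undifferentiated control median, with the 0.2% DMSO median subtracted. RUES2-GLR cultures were dosed twice at 24 h intervals across a 48 h differentiation, at 1 nM–200 uM in ten steps, with n=4 replicates.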

The nature of test [12]: CCTE_Deisenroth_DEVTOX-GLR_legacy_CellCount: (Legacy) Viability Assessment in CCTE's DevTox GLR-Endo Assay, Deisenroth Lab (AID 2284331; active means hit-call score of the fitted dose curve at least 0.9, where 1 is the maximum; inactive means score below 0.9). To be noted: actives raise or lower the signal. In short, it runs like this:
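Viability is taken from imaged nuclei counts in fixed RUES2-GLR cultures after 48 h of differentiation under two 24 h-spaced chemical exposures, 10 concentrations from 1 nM to 200 uM, gain or loss versus DMSO baseline.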

For test [13], the system named is Brachyury (BRA) Protein Expression, TBXT (gene 6862). Nature of the test: CCTE_Deisenroth_DEVTOX-GLR_Endo_BRA: CCTE's DevTox GLR-Endo Assay Evaluation of Brachyury (BRA) Protein Expression, Deisenroth Lab (AID 2284417; active means hit-call score of the fitted dose curve at least 0.9, where 1 is the maximum; inactive means score below 0.9). In short, it runs like this: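 Read-out: BRA+ cell count divided by total cell count by high-content imaging (5 fields per well), expressed relative to 0.2% DMSO solvent control. RUES2-GLR cells dosed twice over a 48 h differentiation; concentrations 1 nM - 200 uM.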

Test [14] can be described thus: CCTE_Deisenroth_DEVTOX-GLR_Endo_CellCount: Viability Assessment in CCTE's DevTox GLR-Endo Assay, Deisenroth Lab (AID 2284420; active means hit-call score of the fitted dose curve at least 0.9, where 1 is the maximum; inactive means score below 0.9). In short, it runs like this: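 Viability in differentiating RUES2-GLR cultures is scored by fluorescent nuclear counts after 48 h and two 24-hourly chemical treatments, as percent change from the 0.2% DMSO control.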
In test [15] the test system is SRY-box transcription factor 17 (SOX17) Protein Expression, Deisenroth Lab, SOX17 (gene 64321). Nature of the test: CCTE_Deisenroth_DEVTOX-GLR_Pluri_SOX17: CCTE's DevTox GLR-Pluri Assay Evaluation of SRY-box transcription factor 17 (SOX17) Protein Expression, Deisenroth Lab (AID 2284427). In short, it runs like this: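 Seed cells 24 h; differentiate 48 h, dosing at 0 and 24 h (1 nM - 200 uM); fix, stain nuclei, image 5 fields per well; count SOX17+ cells over total cells and subtract 0.2% DMSO control.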

Test [16] concerns SRY-box transcription factor 2 (SOX2) Protein Expression, Deisenroth Lab, SOX2 (gene 6657). Nature of the test: CCTE_Deisenroth_DEVTOX-GLR_Pluri_SOX2: CCTE's DevTox GLR-Pluri Assay Evaluation of SRY-box transcription factor 2 (SOX2) Protein Expression, Deisenroth Lab (AID 2284428; active means hit-call score of the fitted dose curve at least 0.9, where 1 is the maximum; inactive means score below 0.9). In short, it runs like this:
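SOX2 expression frequency is scored in a human pluripotent reporter line, RUES2-GLR, exposed to chemicals twice over 48 h. Imaging-based SOX2+ cell percentage is normalized as change versus 0.2% DMSO.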

The subject of test [17] is Brachyury (BRA) Protein Expression, Deisenroth Lab, TBXT (gene 6862). The experiment in a line: CCTE_Deisenroth_DEVTOX-GLR_Pluri_BRA: CCTE's DevTox GLR-Pluri Assay Evaluation of Brachyury (BRA) Protein Expression, Deisenroth Lab (AID 2284429). In short, it runs like this: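 Percent BRA+ cells (BRA+ count over total cells) by high-content imaging of fixed RUES2-GLR cultures, corrected by 0.2% DMSO control. Cells received two doses over 48-hour differentiation, 1 nM–200 uM, n=4 experiments.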

A short description of test [18]: CCTE_Deisenroth_DEVTOX-GLR_Pluri_CellCount: Viability Assessment in CCTE's DevTox GLR-Pluri Assay Evaluation of Total Cell Counts, Deisenroth Lab (AID 2284430; active means hit-call score of the fitted dose curve at least 0.9, where 1 is the maximum; inactive means score below 0.9). In short, it runs like this:
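Cytotoxicity readout: fluorescent nuclei counts by high-content imaging, expressed as percent change relative to 0.2% DMSO. Human RUES2-GLR pluripotent line differentiated 48 h, dosed twice at 24-h intervals across 1 nM - 200 uM (10 points).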

The structures appear in SMILES notation. Records with an inconclusive call do not appear. Activity calls are given as the source filed them. How the source made its calls, unless noted: active means hit-call score of the fitted dose curve at least 0.9, where 1 is the maximum; inconclusive means response in the unintended direction; inactive means score below 0.9.

Cellular tumor antigen p53 (Homo sapiens), sequence (P04637 whole entry, looked up): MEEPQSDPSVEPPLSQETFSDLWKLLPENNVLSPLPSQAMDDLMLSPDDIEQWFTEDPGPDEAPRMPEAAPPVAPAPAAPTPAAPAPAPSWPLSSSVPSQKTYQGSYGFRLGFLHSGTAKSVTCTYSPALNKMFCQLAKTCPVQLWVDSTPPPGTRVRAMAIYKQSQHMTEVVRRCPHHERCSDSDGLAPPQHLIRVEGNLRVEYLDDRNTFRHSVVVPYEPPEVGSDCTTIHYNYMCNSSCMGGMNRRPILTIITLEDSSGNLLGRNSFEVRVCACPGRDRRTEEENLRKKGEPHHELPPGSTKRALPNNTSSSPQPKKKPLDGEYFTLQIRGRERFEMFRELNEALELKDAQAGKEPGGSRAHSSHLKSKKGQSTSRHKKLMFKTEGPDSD
THRB (gene 7068), sequence (P10828 whole entry, looked up, the tested form may be a part): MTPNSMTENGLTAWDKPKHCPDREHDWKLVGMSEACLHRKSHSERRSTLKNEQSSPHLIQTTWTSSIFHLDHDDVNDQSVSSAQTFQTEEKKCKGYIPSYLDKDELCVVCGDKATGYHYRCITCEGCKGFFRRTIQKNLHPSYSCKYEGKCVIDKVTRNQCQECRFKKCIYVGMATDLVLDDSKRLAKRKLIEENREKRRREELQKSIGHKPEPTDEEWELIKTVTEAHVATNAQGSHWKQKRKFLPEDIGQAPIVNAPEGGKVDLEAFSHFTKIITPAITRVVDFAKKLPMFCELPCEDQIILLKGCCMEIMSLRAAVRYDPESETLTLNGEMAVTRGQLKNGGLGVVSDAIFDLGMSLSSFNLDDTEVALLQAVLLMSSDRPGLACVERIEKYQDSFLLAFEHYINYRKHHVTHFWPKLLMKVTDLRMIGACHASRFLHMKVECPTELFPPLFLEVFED
THRA (gene 7067), sequence (P10827 whole entry, looked up, the tested form may be a part): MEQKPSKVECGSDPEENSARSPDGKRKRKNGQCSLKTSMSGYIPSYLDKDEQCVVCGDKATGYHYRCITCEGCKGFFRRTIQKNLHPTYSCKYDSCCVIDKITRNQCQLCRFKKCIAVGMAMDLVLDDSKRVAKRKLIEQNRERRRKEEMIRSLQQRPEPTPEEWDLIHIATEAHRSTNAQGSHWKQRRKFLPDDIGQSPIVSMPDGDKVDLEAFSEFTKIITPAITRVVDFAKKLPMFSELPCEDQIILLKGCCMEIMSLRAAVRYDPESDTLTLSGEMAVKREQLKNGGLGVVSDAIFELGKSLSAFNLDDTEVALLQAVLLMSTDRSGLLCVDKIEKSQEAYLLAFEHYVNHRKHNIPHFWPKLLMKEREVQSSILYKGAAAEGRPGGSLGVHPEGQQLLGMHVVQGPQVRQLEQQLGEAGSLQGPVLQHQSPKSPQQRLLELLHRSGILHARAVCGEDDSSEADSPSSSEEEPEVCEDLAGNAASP

Regarding `c1ccc(CCNc2nc(-c3ccccc3)cs2)cc1`, the call in test [1], in test [2], in [3], in [4] and in test [5] was inactive.

As to `CC(=O)Oc1cccc(C(=O)O)c1OC(C)=O`, the call in [1], in test [2], in test [3], in [4] and in test [5] was inactive.

`Nc1ncnc(Nc2ccccc2)n1`: the molecule was classed as inactive in test [1], in test [2], in [6] and in test [7].

For the molecule `CCN(Cc1ccncc1)C(=O)C(CO)c1ccccc1` (stereo unspecified), the molecule was called inactive in [1], in [2], in test [6] and in test [5].

Regarding `CCCCOCCOC(=O)COc1cc(Cl)c(Cl)cc1Cl`, the outcome in [1], in test [2] and in test [3] was inactive.

Consider `CCCCOC(=O)c1ccccc1C(=O)OCC(CC)CCCC` (stereo unspecified), for which the call in test [1], in test [2] and in test [3] was inactive.

As to `Cc1nc(-c2ccc(OCC(C)C)c(C#N)c2)sc1C(=O)O`, the outcome (in [1]; in test [2]; in test [6]; with THRA (gene 7067); in [8]; in the test with THRB (gene 7068)) was inactive. Further, the outcome in test [9] and in [10] was inactive.

For `CCN1CCC[C@H]1CNC(=O)c1c(O)c(Cl)cc(Cl)c1OC`, the molecule was called inactive in [1], in test [2], in test [3] and in test [4].

As for `O=C(Cl)c1ccccc1[N+](=O)[O-]`, the call in test [1], in test [2], in [6] and in test [5] was inactive.

In the case of `COc1ccc(C)cc1`, the molecule was called inactive in [1], in test [2], in [6], in test [5] and in [7].

For the molecule `O=C(NC(Cc1cc(=O)[nH]c2ccccc12)C(=O)O)c1ccc(Cl)cc1` (stereo unspecified), the call in test [1], in test [2], in test [6] and in test [7] was inactive.

For `Nc1cccc2c1CN(C1CCC(=O)NC1=O)C2=O` (stereo unspecified), the molecule was called inactive in [1], in test [2], in [6], in test [4], in [7] and in test [11]. Further, the molecule was called inactive in [15], in test [17] and in [18]. The AC50 in test [12] is 132 nM (active); in test [13], 5.03 nM (active); in test [14], 132 nM (active); in test [16] it was 28.7 nM (active).

Regarding `Cc1cc(C)cc(OCC2CNC(=O)O2)c1` (stereo unspecified), the molecule was classed as inactive in test [1], in test [2], in [6] and in test [7].

For orientation: AC50 means the concentration giving half of the maximal activity seen.

The values above are taken from PubChem BioAssay (EPA / NIEHS).
